Screening data deposited in PubChem BioAssay by National Center for Advancing Translational Sciences (NCATS).
The list is not random: actives were taken first. Their share in the collection is about 19%.
HT1080-NT tox = kills 2HG-producing HT-1080-NT fibrosarcoma cells; HT-1080-NT fibrosarcoma viability, CellTiter-Glo ATP luminescence, 48 h; Potency, µM (titrated, usually from 46.1 µM), usual class: cytotoxic; actives 1.6% (n = 360,000);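 note: NT is the 2HG producing partner of a matched IDH1 knockdown line; nearly all actives have a fitted effect of over 55% in size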
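750 cells/well, RPMI + 5% FBS; 2 h settle, compound pin-transfer, 48 h at 37 degrees C. CellTiter-Glo 10 min RT, luminescence. Normalized to DMSO and media-only wells.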
IL1B secr inh = inflammasome signaling inhibition, IL-1 beta readout; THP-1 LPS/ATP IL-1B secretion, AlphaLISA, 16 h; stronger effect = lower value; activity change, % at 57.5 µM; actives 4.7% (n = 360,000); in the data active = activity change below about -50%; inconclusive = mostly about -30% to -49%
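THP-1 cells pretreated 1 hr with compounds (up to 57.5 uM final), then stimulated with LPS (250 ng/mL final) plus ATP (1.25 mM final); secreted IL-1B measured by AlphaLISA after 16 hr, decreased signal indicating inhibition.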
HT1080 IDH1KD tx = kills HT-1080 cells with IDH1 knockdown; HT-1080 IDH1 knockdown viability, ATP luminescence, 48 h; Potency, µM (series often up to 46.1 µM), most hits filed as cytotoxic; actives 2% (n = 360,000); AID 686971
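Assay cells: HT-1080 with IDH1 knockdown, 750 per well, RPMI/5% FBS. Exposure: 48 h at 37 °C following 2 h pre-incubation. Read: CellTiter-Glo luminescence; fitted concentration-response, curve class assigned.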
ELG1 repair inh = ELG1-dependent DNA repair inhibition; actives 2.3% (n = 330,000); Potency, µM (doses to about 46.1 µM), most hits filed as inhibitors; AID 504467; HEK293T ELG1-luciferase reporter, luminescence, 16 h; DNA damage induced by 5-fluorouridine; note: nearly all actives have a fitted effect of over 55% in size
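5-Fluorouridine DNA damage + compound/DMSO, 2,000 cells/well, 16 h, 37 °C/5% CO2. ONE-Glo, 30 min RT, luminescence. Readout = decrease in reporter signal.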
DT40 TDP1 CPT = growth inhibition of DT40 Tdp1-/-;hTDP1 cells with camptothecin (screen for TDP1 inhibitors); chicken DT40 Tdp1-/-;hTDP1 cells + 20 nM CPT, ATP luminescence, 48 h; Potency, µM (highest dose often 46.2 µM), actives largely listed as inhibitors; actives 12% (n = 420,000); note: nearly all actives have a fitted effect of over 55% in size
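Chicken DT40 Tdp1-/- cells stably complemented with human TDP1 were seeded at 400 cells/well in medium containing 20 nM camptothecin, exposed to pin-transferred compounds, and grown at 37 °C for at least 48 hr. Viability was read as ATP luminescence.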
TDP1 cell noCPT = qHTS for Inhibitors of human tyrosyl-DNA phosphodiesterase 1 (TDP1): qHTS in cells in absence of CPT; DT40 Tdp1-/- hTDP1 cells, no CPT, ATP luminescence, 48 h; AID 686978, 2013; actives 15% (n = 420,000); Potency, µM (series often up to 46.2 µM), hits mostly inhibitors; note: nearly all actives have a fitted effect of over 55% in size
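Seeded 400 DT40-hTDP1 cells/well (vehicle DMSO, no 20 nM CPT); pinned compounds; ≥48 hr at 37 °C; CellTiter-Glo luminescence as viability measure.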
Numbers stand for hits; [ ] = dose if it differs, or a comment. Unless noted, calls come from the whole dose curve; as a rule, active = well fitted curve in the direction sought with a large enough effect; inconclusive = small, poorly fitted or top-dose-only effect, or another doubt; inactive = no such curve, though single readings can be large; an effect the other way counts as inactive or inconclusive.

For COC(=O)c1cc(NC(=O)c2cc(C(C)(C)C)nn2Cc2ccc(F)cc2)ccc1N1CCOCC1 the results were HT1080-NT tox inactive, IL1B secr inh inconclusive, HT1080 IDH1KD tx inactive, ELG1 repair inh inconclusive, DT40 TDP1 CPT inconclusive and TDP1 cell noCPT 18µM.
For COc1ccc(NC(C)=O)cc1NC(=O)CN1CCN(CC(=O)Nc2ccccc2Cl)CC1 the results were HT1080-NT tox inactive, IL1B secr inh inconclusive, HT1080 IDH1KD tx inactive, ELG1 repair inh inconclusive, DT40 TDP1 CPT inconclusive and TDP1 cell noCPT 20.6µM.
`CC(=O)OC1(C(C)=O)CCC2C3CC(Cl)C4=CC(=O)CCC4(C)C3CCC21C` (centres undefined) gave HT1080-NT tox inactive, IL1B secr inh inactive, HT1080 IDH1KD tx inactive, DT40 TDP1 CPT inconclusive and TDP1 cell noCPT 23.1µM.
For CCc1c(C)nc(N2CCN(c3cccc(OC)c3)CC2)[nH]c1=O the results were HT1080-NT tox inactive, IL1B secr inh inactive, HT1080 IDH1KD tx inactive, ELG1 repair inh inactive, DT40 TDP1 CPT inconclusive and TDP1 cell noCPT inconclusive.
For Cc1cc(OCCCN2CCCC2)ccc1Cl the results were HT1080-NT tox inactive, IL1B secr inh inactive, HT1080 IDH1KD tx inactive, ELG1 repair inh inactive, DT40 TDP1 CPT inactive and TDP1 cell noCPT inactive.
For O=S(=O)(Nc1ccc2ccccc2n1)c1ccccc1 the results were HT1080-NT tox inactive, IL1B secr inh inactive, HT1080 IDH1KD tx inactive, ELG1 repair inh inactive, DT40 TDP1 CPT inconclusive and TDP1 cell noCPT inactive.
For COc1ccc(Br)cc1S(=O)(=O)N1CCN=C1c1ccccc1 the results were HT1080-NT tox inactive, IL1B secr inh inactive, HT1080 IDH1KD tx inactive, ELG1 repair inh inactive, DT40 TDP1 CPT inactive and TDP1 cell noCPT inconclusive.
`Cc1cccc(N2CCN(C(=O)c3cc4cc(F)ccc4[nH]3)CC2)c1C` gave HT1080-NT tox inactive, IL1B secr inh inactive, HT1080 IDH1KD tx inactive, ELG1 repair inh inconclusive, DT40 TDP1 CPT inconclusive and TDP1 cell noCPT inconclusive.
For COc1ccc(NS(=O)(=O)c2ccc(N3CCCCS3(=O)=O)cc2)cc1Cl the results were DT40 TDP1 CPT 8.2µM and TDP1 cell noCPT 4.61µM.
For COc1cc2cc3c(N)c(C(=O)Nc4sc(C)c(C)c4C#N)sc3nc2cc1OC the results were HT1080-NT tox inconclusive, IL1B secr inh inactive, HT1080 IDH1KD tx inconclusive, ELG1 repair inh inactive, DT40 TDP1 CPT inactive and TDP1 cell noCPT inactive.
For CC(=O)Nc1ccc(NC(=O)c2ccc(-c3ccnn3C)c3ccoc23)cc1 the results were HT1080-NT tox inactive, IL1B secr inh -93, HT1080 IDH1KD tx inactive, DT40 TDP1 CPT inconclusive and TDP1 cell noCPT inconclusive.
For CCOc1ccc(-c2nn3c(-c4cc(-c5ccccc5)n[nH]4)nnc3s2)cc1 the results were DT40 TDP1 CPT 16µM and TDP1 cell noCPT 14µM.
For Cc1cccc(NC(=O)CNC(=O)c2cccs2)n1 the results were HT1080-NT tox inactive, IL1B secr inh inactive, HT1080 IDH1KD tx inactive, ELG1 repair inh inactive, DT40 TDP1 CPT inactive and TDP1 cell noCPT inactive.
`Cc1ccc2nc(NC(=O)C3CCN(S(=O)(=O)c4cccc5nsnc45)CC3)sc2c1` gave HT1080-NT tox inactive, IL1B secr inh inactive, HT1080 IDH1KD tx inactive, ELG1 repair inh 16µM, DT40 TDP1 CPT inconclusive and TDP1 cell noCPT inconclusive.
For COc1ccc(/C=N/n2cnc3c([nH]c4ccc(Br)cc43)c2=O)cc1CN1CCOCC1 the results were HT1080-NT tox inactive, IL1B secr inh -88.1, HT1080 IDH1KD tx inactive, ELG1 repair inh inactive, DT40 TDP1 CPT 16.4µM and TDP1 cell noCPT inconclusive.
`Cc1ccc(CN2CCN(Cc3nc(C(C)C)cs3)CC2CCO)cc1` (centres undefined) gave HT1080-NT tox inactive, IL1B secr inh inactive, HT1080 IDH1KD tx inactive, ELG1 repair inh inactive, DT40 TDP1 CPT inconclusive and TDP1 cell noCPT 12µM.
For COc1ccc(/C=C(\NC(=O)c2ccc(OC)cc2)C(=O)Nc2ccccc2C(=O)O)cc1 the results were HT1080-NT tox inactive, IL1B secr inh inactive, HT1080 IDH1KD tx inactive, ELG1 repair inh inactive, DT40 TDP1 CPT inactive and TDP1 cell noCPT inactive.
For COc1ccccc1NNC(=O)C(O)(c1ccccc1)c1ccccc1 the results were HT1080-NT tox inactive, IL1B secr inh inactive, HT1080 IDH1KD tx inactive, ELG1 repair inh inactive, DT40 TDP1 CPT inactive and TDP1 cell noCPT inactive.
For CC(=O)C1CCC2C3CCC4=CC(=O)CCC4(C)C3(F)C(O)CC12C (centres undefined) the results were HT1080-NT tox inactive, IL1B secr inh inactive, HT1080 IDH1KD tx inconclusive, DT40 TDP1 CPT 23.1µM and TDP1 cell noCPT 23.1µM.
